Assay results published in paper PMC5540273 (PLoS ONE, 2017).

Key:
Settings in all cases: concentration: 1 μM,replicates: in singlicate; n = 1
[1] = tested on: FGFR1
[2] = tested on: FGFR2
[3] = tested on: FGFR3
[4] = tested on: FGFR4
[5] = tested on: FGR
[6] = tested on: FLT1
[7] = tested on: FLT3-autoinhibited
[8] = tested on: FLT3
[9] = tested on: FLT4
[10] = tested on: FRK
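Note: KINOMEscan kinase panel screen.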

SMILES | %Inh [1] [%] | %Inh [2] [%] | %Inh [3] [%] | %Inh [4] [%] | %Inh [5] [%] | %Inh [6] [%] | %Inh [7] [%] | %Inh [8] [%] | %Inh [9] [%] | %Inh [10] [%]
Cc1n[nH]c2cc(Nc3ccnc(Nc4cccc(CN5CCOCC5)c4)n3)ccc12 [GW682569] | 15 | 0 | 32 | 0 | 49 | 70 | 18 | 68 | 65 | 0
O=C(NOCC1CC1)c1cc(Br)c(F)c(F)c1Nc1ccc(I)cc1Cl | 0 | 1 | 0 | 0 | 0 | 0 | 0 | 0 | 0 | 0
COc1cc2c(Nc3ccc(NC(=O)c4ccccc4)cc3)ncnc2cc1OCCCN1CCOCC1 [GSK301329] | 0 | 0 | 6 | 0 | 35 | 26 | 0 | 35 | 5 | 7
CC(C)c1nc(-c2cccc(NS(=O)(=O)c3ccccc3)c2)c(-c2ccnc(Nc3ccc4c(c3)CN(C)CC4)n2)s1 [GSK1649598] | 68 | 6 | 35 | 0 | 97.4 | 98.2 | 40 | 90.3 | 99.6 | 98.2
O=C(Nc1cccc(C(F)(F)F)c1)c1cccc(Oc2ccc3nccn3n2)c1 | 24 | 15 | 5 | 6 | 0 | 97.4 | 17 | 18 | 78 | 87
CN(c1ccccc1CNc1nc(Nc2ccc3c(c2)CC(=O)N3)ncc1C(F)(F)F)S(C)(=O)=O | 68 | 64 | 47 | 11 | 37 | 53 | 19 | 99.5 | 85 | 54
COC(=O)c1cccc(NC(=O)NC2CCN(c3ccnc(Nc4cc(OC)c(OC)c(OC)c4)n3)C2)c1 (stereo not drawn) [GSK1379767] | 0 | 0 | 32 | 0 | 25 | 13 | 4 | 33 | 14 | 17
O=C(NCC1CC1)c1ccc(-c2cc(C(=O)NC3CC3)ccc2F)cc1 [GW810445] | 0 | 0 | 0 | 0 | 0 | 0 | 0 | 12 | 0 | 2
CC(=O)c1c(-c2ccncc2)[nH]c(-c2ccncc2)c1C [GW493036] | 0 | 0 | 0 | 9 | 27 | 10 | 0 | 0 | 0 | 0
CC(=O)Nc1nc2cnc(Nc3cc(NC(=O)c4cccc(CC(C)(C)C#N)c4)ccc3C)nc2s1 | 0 | 1 | 4 | 0 | 24 | 3 | 0 | 8 | 73 | 83
NC(=O)c1ccc(-c2cc3ncnc(SCC(=O)O)c3s2)cc1 | 0 | 0 | 0 | 0 | 14 | 4 | 2 | 20 | 0 | 0
CC(=O)Nc1ccc(-c2cc3ncnc(SCC(=O)O)c3s2)cc1 | 27 | 15 | 0 | 0 | 21 | 5 | 33 | 39 | 0 | 0
Cc1ccc(Nc2ccnc(Nc3ccc4c(c3)CS(=O)(=O)C4)n2)cc1O.Cl [GW579362] | 84 | 79 | 73 | 41 | 97 | 99.6 | 92.7 | 99 | 100 | 99.1
C[C@@H](Oc1cc(-n2cnc3cc(-c4ccncc4)ccc32)sc1C(N)=O)c1ccccc1Cl [GSK479719] | 46 | 57 | 71 | 34 | 40 | 54 | 24 | 97.3 | 97.1 | 15
CCCC(=O)Nc1n[nH]c2ncccc12 [SB-601436] | 0 | 0 | 0 | 0 | 30 | 0 | 0 | 13 | 0 | 0
Cc1ccc(C(=O)Nc2ccc(Oc3ccc4nc(NC(=O)C5CC5)cn4c3)c(F)c2)c(=O)n1-c1ccccc1 | 0 | 23 | 11 | 1 | 91 | 67 | 62 | 98.5 | 100 | 64
C[C@@H]1CNc2c(sc3ccc4nc(-c5ccc(O)cc5)ccc4c23)C(=O)N1 | 14 | 16 | 12 | 31 | 0 | 6 | 6 | 16 | 0 | 0

SMILES | %Inh [1] [%] | %Inh [2] [%] | %Inh [3] [%] | %Inh [4] [%] | %Inh [5] [%] | %Inh [6] [%] | %Inh [7] [%] | %Inh [8] [%] | %Inh [9] [%] | %Inh [10] [%]
COc1cc2nccc(Nc3ccc(Oc4ccccc4)cc3)c2cc1OC.Cl [GI261656] | 0 | 0 | 1 | 0 | 95.5 | 20 | 0 | 69 | 50 | 66
C[C@@H]1CCN(C(=O)N2CCCC2)C[C@@H]1N(C)c1ncnc2[nH]ccc12 | 13 | 9 | 20 | 3 | 29 | 21 | 18 | 38 | 6 | 0
FC(F)(F)c1cc(Br)cc(Nc2nccc(-c3cnn4ncccc34)n2)c1 [GW810578] | 4 | 0 | 0 | 77 | 16 | 30 | 70 | 95.7 | 6 | 0
c1ccc(Oc2ccc(Nc3ccnc4ccc(-c5ccccn5)cc34)cc2)cc1 [GW407034] | 0 | 34 | 25 | 4 | 69 | 14 | 0 | 0 | 3 | 38
CN(c1ccc2c(c1)nc(NCc1ccc(F)cc1)n2C)c1ccnc(Nc2ccc(CS(C)(=O)=O)cc2)n1.Cl [GW813244] | 75 | 59 | 21 | 22 | 28 | 98.9 | 1 | 98.3 | 99.9 | 77
Nc1nccc(-c2ccc3c(N)n[nH]c3c2)n1 [GSK1034945] | 0 | 0 | 0 | 12 | 15 | 6 | 2 | 0 | 11 | 0
O=C(Nc1n[nH]c2cc(-c3ccco3)ccc12)C1CC1 [SB-737447] | 14 | 0 | 6 | 0 | 0 | 0 | 4 | 59 | 0 | 0
CS(=O)(=O)Nc1ccc(-c2ccnc3[nH]ccc23)cc1 [GSK993273] | 29 | 20 | 4 | 8 | 16 | 56 | 10 | 74 | 28 | 0
Cn1ccc2ncnc(Oc3ccc(NC(=O)Nc4cccc(C(F)(F)F)c4)c(F)c3)c21 | 0 | 14 | 5 | 3 | 3 | 98.9 | 38 | 98 | 99.9 | 85
COC(=O)Nc1nc2cc(Oc3ccc(NC(=O)Nc4cc(C(F)(F)F)ccc4Cl)cc3)ccc2[nH]1.Cl [GW697465] | 4 | 34 | 95.8 | 1 | 13 | 98.8 | 0 | 99.1 | 99.4 | 91.8
Cl.c1ccc(Oc2ccc(Nc3ccnc4cc(-c5ccc(CN6CCNCC6)o5)ccc34)cc2)nc1 [GW567142] | 0 | 0 | 0 | 0 | 74 | 8 | 41 | 90.4 | 6 | 7
O=C(Nc1ccc(Oc2ccc3nc(NC(=O)C4CC4)cn3n2)c(F)c1)c1cccn(-c2ccccc2)c1=O | 0 | 9 | 11 | 6 | 73 | 98.3 | 43 | 98.2 | 99.4 | 45
COc1ccc(Nc2nccc(N3CCC(NC(=O)c4cccc(C#N)c4)C3)n2)cc1 (stereo not drawn) [GSK1379730] | 13 | 19 | 4 | 6 | 0 | 24 | 0 | 18 | 22 | 0
CCNCC(Cc1ccccc1)NC(=O)c1cc(Br)c(-c2ccnc3[nH]ccc23)s1.Cl.Cl (stereo not drawn) [GSK1383280] | 88 | 81 | 61 | 68 | 22 | 54 | 9 | 69 | 49 | 17
C[C@@H](Oc1cc(-n2cnc3cc(-c4cnn(C)c4)ccc32)sc1C(N)=O)c1ccccc1Cl [GSK580432] | 91.9 | 89 | 92.7 | 38 | 72 | 87 | 28 | 99.4 | 99.8 | 12
Cl.Cl.NC[C@H](CC1CCCCC1)NC(=O)c1ccc(-c2ccnc3[nH]ccc23)s1 [GSK1581428] | 26 | 0 | 6 | 0 | 25 | 42 | 26 | 91.9 | 13 | 10
